The record followed here is PubChem BioAssay AID547 (Emory University Molecular Libraries Screening Center, 2006).

The campaign covered roughly 1,300 compounds. About 10 (0.8%) were called active. No rule for the calls is given here. The sample as a whole holds a higher share of actives than the screen did.

The test has as its target Chaperone protein DnaK (Escherichia coli (strain K12)) (UniProt P0A6Y8). Kind of test: blockers of bacterial DnaK function – luminescence, E. coli K12, primary screen (AID 547).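 Also: tested at 10 µM.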 The settings on record: DnaK chaperone assay, luminescence read-out; active compounds read low.
Take `NC(=O)N1c2ccccc2C=Cc2ccccc21`: the luminescence was 2.7e+06 cps (inactive). As to `CCOC(=O)Nc1ccc(NCc2ccc(F)cc2)nc1N`, the luminescence is 2.9e+06 cps (inactive). With `O=C(O)c1ccccc1Nc1ccccc1` the figure was 2.2e+06 cps (inactive); with `C[N+](C)(C)CCOC(N)=O`, 2.6e+06 cps (inactive).

`Oc1cc(O)c2c(c1)O[C@H](c1ccc(O)c(O)c1)[C@@H](O)C2`: the luminescence was 2.8e+06 cps (inactive).

Turning to `CC(C)(C)NCC(O)c1cc(O)cc(O)c1` (stereo not drawn), the luminescence was 2.3e+06 cps (inactive).

On to `CC1(C)CCC=[N+]1[O-]`, for which the luminescence was 2.6e+06 cps (inactive). As for `NC(=NCc1ccccc1)NC(=O)c1nc(Cl)c(N)nc1N`, the luminescence was 2.1e+06 cps (inactive). `O=c1[nH]c2cc([N+](=O)[O-])c([N+](=O)[O-])cc2[nH]c1=O`: the luminescence was 3e+06 cps (inactive). `CN1CCc2cc(NC(=O)Nc3cccnc3)ccc21`: the luminescence is 2.6e+06 cps (inactive).

As to `OC[C@H]1O[C@@H](n2cnc3c(NCCc4ccccc4)ncnc32)C(O)[C@H]1O` (stereo partly drawn), the luminescence was 2.2e+06 cps (inactive).

Consider `CCCCCCCC/C=C\CCCCCCCC(=O)NCCc1ccc(O)c(O)c1`, for which the luminescence is 1.5e+06 cps (active). The result for `Nc1nc(SCc2ccc([N+](=O)[O-])cc2)c2ncn([C@@H]3O[C@H](CO)[C@H](O)C3O)c2n1` (stereo partly drawn) reads 2.7e+06 cps (inactive).

Regarding `O=C(O)c1cc2cc(F)ccc2[nH]1`, the luminescence was 2.1e+06 cps (inactive). Turning to `CN1[C@@H](CC(=O)c2ccccc2)CCC[C@H]1C[C@H](O)c1ccccc1`, the luminescence is 2.6e+06 cps (inactive). In the case of `O=c1ccc2c(OCCCCc3ccccc3)c3ccoc3cc2o1`, the luminescence is 2.8e+06 cps (inactive). Regarding `NC[C@@H]1O[C@H](C23CC4CC(CC(C4)C2)C3)Cc2c1ccc(O)c2O`, the luminescence is 3e+06 cps (inactive). The result for `NCCCCCCNS(=O)(=O)c1cccc2c(Cl)cccc12` reads 2.8e+06 cps (inactive); that for `CC(=O)N[C@H](C(=O)O)C(C)(C)SN=O`, 2.5e+06 cps (inactive). Turning to `CCCCOc1cc(CC2CNC(=O)N2)ccc1OC` (stereo not drawn), the luminescence was 2.5e+06 cps (inactive). With `O=C(O)/C(=C/c1c(C(=O)O)[nH]c2cc(Cl)cc(Cl)c12)c1ccccc1` the figure was 2.5e+06 cps (inactive); with `NC(C(=O)N[C@@H]1C(=O)N2C(C(=O)O)=C(Cl)CS[C@H]12)c1ccccc1` (stereo partly drawn), 2.8e+06 cps (inactive). With `Cc1ccc(N(CC2=NCCN2)c2cccc(O)c2)cc1` the figure was 2.5e+06 cps (inactive); with `CC(COc1ccc(/C=C/c2ccccc2)cc1)[N+](C)(C)C` (stereo not drawn), 2.1e+06 cps (inactive). In the case of `COc1[nH]c2ccc(F)cc2c1C(=O)OCC1CCN(CCNS(C)(=O)=O)CC1`, the luminescence is 3e+06 cps (inactive). Consider `CCNC(=O)[C@H]1O[C@@H](n2cnc3c(N)nc(NCCc4ccc(CCC(=O)O)cc4)nc32)C(O)[C@H]1O` (stereo partly drawn), for which the luminescence is 2.4e+06 cps (inactive). Take `O=C(Nc1ccccc1)c1cc([N+](=O)[O-])ccc1Cl`: the luminescence was 2.6e+06 cps (inactive).

On to `CCCCCCCC/C=C\CCCCCCCC(=O)NCCO`, for which the luminescence is 2.9e+06 cps (inactive). With `CCc1cccc(N(C)C(N)=Nc2cccc3ccccc23)c1` the figure was 2.4e+06 cps (inactive). The result for `O=C(O)C1=CCCNC1` reads 2.8e+06 cps (inactive); that for `C=Cc1c(C)c2cc3[nH]c(cc4nc(cc5nc(cc1[nH]2)C(C)=C5CCC(=O)O)C(CCC(=O)O)=C4C)c(C)c3C=C`, 2e+06 cps (inactive). The result for `O=C(O)c1cc(=O)c2ccc(Cl)cc2[nH]1` reads 2.8e+06 cps (inactive).

Regarding `CN(C)CCC(c1ccc(Cl)cc1)c1ccccn1` (stereo not drawn), the luminescence was 2.6e+06 cps (inactive).

As for `O=C(O)C1=CC(=C(c2ccc(O)c(C(=O)O)c2)c2ccc(O)c(C(=O)O)c2)C=CC1=O`, the luminescence was 1.2e+06 cps (active). On to `Nc1ccc(CCNc2ncnc3c2ncn3C2OC(CO)C(O)C2O)cc1` (stereo not drawn), for which the luminescence was 2.9e+06 cps (inactive). With `CCOC(=O)C1=C[C@]2(CC)CCCN3CCc4c(n1c1ccccc41)[C@@H]32` the figure was 2.3e+06 cps (inactive). The result for `OCc1ccc(-c2nn(Cc3ccccc3)c3ccccc23)o1` reads 2.1e+06 cps (inactive); that for `CC(CCc1ccccc1)NCC(O)c1ccc(O)c(C(N)=O)c1` (stereo not drawn), 2.8e+06 cps (inactive). On to `Cn1c(=O)c2c(nc(/C=C/c3cccc(Cl)c3)n2C)n(C)c1=O`, for which the luminescence was 2.6e+06 cps (inactive). In the case of `NC(N)=NCCSSCCN=C(N)N`, the luminescence is 3e+06 cps (inactive).

With `NCCc1cnc[nH]1`, the luminescence is 3.3e+06 cps (inactive). Regarding `[N-]=[N+]=Nc1ccc(C(=O)CSC[C@H](NC(=O)CC[C@H](N)C(=O)O)C(=O)NCC(=O)O)cc1`, the luminescence is 1.6e+06 cps (active). As to `CCSC(N)=Nc1ccc(C(F)(F)F)cc1`, the luminescence was 2.3e+06 cps (inactive). On to `CCCCCCCCCC[Si](C)(C)CCC(=O)NC(Cc1ccc(C)cc1)c1ccccc1` (stereo not drawn), for which the luminescence is 2.8e+06 cps (inactive). Take `N#C/C(=C\c1c[nH]c2ccccc12)C(=O)c1ccc(O)c(O)c1`: the luminescence is 2.2e+06 cps (inactive). Consider `CNC[C@H](O)c1cccc(O)c1`, for which the luminescence was 2.3e+06 cps (inactive).

As to `C[C@]12C=CC(=O)C=C1CC[C@@H]1C2=CC[C@]2(C)[C@@H](C(=O)CN3CCN(c4cc(N5CCCC5)nc(N5CCCC5)n4)CC3)CC[C@@H]12`, the luminescence is 2.4e+06 cps (inactive). The result for `N.N.O=C(O)C1(C(=O)O)CCC1.[Pt+2]` reads 2.5e+06 cps (inactive); that for `CC(N)(Cc1ccc(O)c(O)c1)C(=O)O` (stereo not drawn), 2.3e+06 cps (inactive). The result for `CCCCCCCCCCC/C=C\C(C)(C)/C=C\CCCC(=O)O` reads 2.3e+06 cps (inactive). With `OCC1NC[C@@H](O)C(O)[C@@H]1O` (stereo partly drawn) the figure was 2.4e+06 cps (inactive).

With `CC(C)NCC(O)c1ccc(NS(C)(=O)=O)cc1` (stereo not drawn), the luminescence was 2.3e+06 cps (inactive). Take `CCCCCCCCCCCCCCCCCC(=O)OC(CC(=O)O)C[N+](C)(C)C` (stereo not drawn): the luminescence was 2.5e+06 cps (inactive). Regarding `CN=C(NC#N)Nc1ccc(C2=NNC(=O)CC2C)cc1` (stereo not drawn), the luminescence was 2.6e+06 cps (inactive). On to `COc1ccccc1N1CCN(CCCCNC(=O)c2ccc3ccccc3c2)CC1`, for which the luminescence was 2.7e+06 cps (inactive). The result for `C=C[C@H]1CN2CCC1C[C@H]2[C@H](O)c1ccnc2ccc(OC)cc12` (stereo partly drawn) reads 2.4e+06 cps (inactive). Take `CCCCOC(=O)NS(=O)(=O)c1sc(CC(C)C)cc1-c1ccc(Cn2c(CC)nc3c(C)cc(C)nc32)cc1`: the luminescence was 2.5e+06 cps (inactive).

As for `CCCC1O[C@@H]2C[C@H]3[C@@H]4CCC5=CC(=O)C=C[C@]5(C)[C@H]4[C@@H](O)C[C@]3(C)[C@]2(C(=O)CO)O1` (stereo partly drawn), the luminescence was 2.4e+06 cps (inactive). Take `CC[N+](C)(C)Cc1ccccc1Br`: the luminescence is 2.5e+06 cps (inactive). With `O=C1NC(c2cccc([N+](=O)[O-])c2)=CCN1c1ccccc1O` the figure was 3e+06 cps (inactive); with `O=C(O)c1cc2cc(Cc3cccnc3)ccc2o1`, 3.2e+06 cps (inactive). With `CN1Cc2c(N)cccc2C(c2ccccc2)C1` (stereo not drawn), the luminescence was 2.2e+06 cps (inactive). With `CN/C(=C\[N+](=O)[O-])NCCSCc1ccc(CN(C)C)o1` the figure was 2.6e+06 cps (inactive); with `O=C1C2C=CC=CC2=NC(=S)N1CCN1CCC(=C(c2ccc(F)cc2)c2ccc(F)cc2)CC1` (stereo not drawn), 2.9e+06 cps (inactive); with `C=CC[C@H](N)C(=O)O`, 2.5e+06 cps (inactive). Regarding `NC(=O)c1ccccc1`, the luminescence was 2.5e+06 cps (inactive). With `O=C(OCCN1CCCCC1)c1c[nH]c2ccccc12` the figure was 2.9e+06 cps (inactive). With `OC[C@H]1O[C@@H](n2cnc3c(Nc4ccccc4)ncnc32)C(O)[C@H]1O` (stereo partly drawn) the figure was 2.3e+06 cps (inactive).

For `O=C(/C=C/c1ccc(O)c(O)c1)OCCc1ccccc1`, the luminescence is 3e+06 cps (inactive). With `NCCCCCCCCCCN` the figure was 2.6e+06 cps (inactive). With `CN(C)c1nc(N)c(C(=O)N=C(N)N)nc1Cl` the figure was 2.5e+06 cps (inactive); with `CCOC(=O)C12CC1/C(=N/O)c1ccccc1O2` (stereo not drawn), 2.4e+06 cps (inactive); with `CN=C(N)NCCC[C@H](N)C(=O)O`, 2.2e+06 cps (inactive).

As to `CCCCS(=N)(=O)CCC(N)C(=O)O` (stereo not drawn), the luminescence is 1.9e+06 cps (inactive). Consider `CC(C)Cn1c(=O)n(C)c(=O)c2[nH]cnc21`, for which the luminescence is 2.1e+06 cps (inactive).

On to `CCn1c(=O)c2[nH]c(-c3ccccc3)nc2n(CC)c1=O`, for which the luminescence was 2.8e+06 cps (inactive). With `CCCCCCCCCCCCCCCCOCC(COCC(F)(F)F)OP(=O)(O)OCO` (stereo not drawn) the figure was 2.4e+06 cps (inactive); with `O=c1cc(-c2ccccc2)[nH]c2nc(Cl)ccc12`, 2.7e+06 cps (inactive).

As to `O=C(c1ccc(F)cc1)C1CCN(CCn2c(=O)[nH]c3ccccc3c2=O)CC1`, the luminescence is 1.7e+06 cps (active). With `Nn1nnc2ccccc21` the figure was 2.9e+06 cps (inactive). Consider `O=C(O)CC1CCCc2ccccc2C1O` (stereo not drawn), for which the luminescence was 2.7e+06 cps (inactive). Turning to `Oc1ccc(O)cc1`, the luminescence was 2.9e+06 cps (inactive).

On to `CN(C)c1nc(N(C)C)nc(N(C)C)n1`, for which the luminescence is 2.4e+06 cps (inactive).

Consider `Nc1c(S(=O)(=O)O)cc(Nc2ccc(Nc3nc(Cl)nc(Nc4ccc(S(=O)(=O)O)cc4)n3)c(S(=O)(=O)O)c2)c2c1C(=O)c1ccccc1C2=O`, for which the luminescence was 1.6e+06 cps (active). With `NCC(O)C1CCCCCCC1` (stereo not drawn) the figure was 2.9e+06 cps (inactive); with `NC(CO)C(=O)NNCc1ccc(O)c(O)c1O` (stereo not drawn), 2.2e+06 cps (inactive). The result for `Nc1ccc(N2C(=O)c3ccccc3C2=O)c(Cl)c1` reads 2.7e+06 cps (inactive); that for `NCCCCCC(=O)O`, 2.3e+06 cps (inactive).
